Test systems include HCT-15 colon; HT29 colon; SNB-75 CNS; SNB-19 CNS; U251 CNS; PC-3 prostate; SK-MEL-5 melanoma; UACC-62 melanoma; LOX IMVI melanoma; SK-MEL-28 melanoma; SK-MEL-2 melanoma; EKVX NSCLC; SN12C renal; TK-10 renal; ACHN renal; A498 renal; CCRF-CEM leukemia; MOLT-4 leukemia; SR leukemia.
Test in all cases: NCI-60 one-dose screen, 48 h (100 = growth as untreated, 0 = no growth, -100 = all killed)
Holding throughout (conditions): 10 µM unless noted

Compounds without any hit were thinned out: in the full panel of roughly 83,000, 20% have a hit.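 Each cell line was grown in a 96-well plate and treated with one concentration of compound for 48 hours. Values below 10 were considered active.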 Values without a mark were called inactive. The source made the active and inactive calls.

Regarding `CCOC(=O)C1CCN(S(=O)(=O)/N=C2/NC(=O)NC2=C(Cl)Cl)CC1`, the growth in the assay on HCT-15 colon is -72.6% (active); with HT29 colon, -61.6% (active); in the assay with SNB-75 CNS, 55.5%; with SNB-19 CNS, 16.8%; in the assay on U251 CNS it was -86.7% (active); in the assay with PC-3 prostate it was 17.7%. The growth is 14.1% in the assay on SK-MEL-5 melanoma; -30.6% (active) in the assay on UACC-62 melanoma; -65% (active) in the assay on LOX IMVI melanoma; -8.67% (active) with SK-MEL-28 melanoma; -23.4% (active) in the assay with SK-MEL-2 melanoma; 67.4% with EKVX NSCLC. Also, the growth in the assay on SN12C renal was -35.1% (active); in the assay on TK-10 renal, 33.1%; in the assay with ACHN renal, 14.2%; with A498 renal it was 23.9%; with CCRF-CEM leukemia, -53.4% (active); with MOLT-4 leukemia, -20.8% (active). Moreover, the growth in the assay on SR leukemia was -11.4% (active).

Regarding `O=C(N/N=C/C[C@@H]1[C@@H](/C=C/[C@@H](O)COc2cccc(Cl)c2)[C@H](O)C[C@@H]1O)c1ccncc1`, the growth with HCT-15 colon was 99.3%; in the assay on HT29 colon, 71.1%; in the assay on SNB-75 CNS, 90.5%; with SNB-19 CNS it was 98.1%; with U251 CNS, 92.9%; with PC-3 prostate, 91%. For the same molecule, the growth in the assay with SK-MEL-5 melanoma is 96.6%; in the assay on UACC-62 melanoma, 92.9%; in the assay with LOX IMVI melanoma, 94.3%; in the assay on SK-MEL-28 melanoma, 103%; in the assay with SK-MEL-2 melanoma it was 102%; in the assay with EKVX NSCLC, 98.4%. Besides, the growth with SN12C renal was 102%; with TK-10 renal, 73.2%; with ACHN renal, 101%; in the assay on A498 renal, 97.9%; with CCRF-CEM leukemia it was 98%; with MOLT-4 leukemia, 83.7%. Moreover, the growth in the assay with SR leukemia is 92.3%.

In the case of `COC(=O)/C=C/c1cc(OC(C)=O)c2c(c1)C(C(=O)OC)C(c1ccc(OC(C)=O)c(OC(C)=O)c1)O2` (stereo not given), the growth with HCT-15 colon was 7.82% (active); with HT29 colon it was 11%; in the assay with SNB-75 CNS, 46.3%; in the assay with SNB-19 CNS, 23.1%; in the assay on U251 CNS, 7.2% (active); in the assay on PC-3 prostate it was 12%. Moreover, the growth with SK-MEL-5 melanoma is -19% (active); with UACC-62 melanoma, 32.6%; in the assay with LOX IMVI melanoma it was 14.1%; in the assay on SK-MEL-28 melanoma, 50.5%; in the assay on SK-MEL-2 melanoma, 25%; in the assay on EKVX NSCLC, 44.4%. Moreover, the growth is 23.6% in the assay on SN12C renal; 44.7% with TK-10 renal; 34.4% in the assay on ACHN renal; 3.78% (active) in the assay with A498 renal; 9.72% (active) in the assay with CCRF-CEM leukemia; 15.3% in the assay on MOLT-4 leukemia. Further, the growth in the assay on SR leukemia is 8.61% (active).

For the molecule `C#Cc1ccccc1NC(=O)c1sc2nc3c(cc2c1N)CCCCCC3`, the growth with HCT-15 colon was 70.2%; with HT29 colon, 36.3%; in the assay on SNB-75 CNS it was 39.2%; with SNB-19 CNS, 76.5%; in the assay on U251 CNS it was 23.4%; in the assay with PC-3 prostate it was 77.4%. Besides, the growth in the assay on SK-MEL-5 melanoma was 89.6%; in the assay on UACC-62 melanoma, 91.8%; in the assay with LOX IMVI melanoma it was 22.8%; with SK-MEL-28 melanoma, 91.1%; with SK-MEL-2 melanoma it was 85.4%; in the assay with EKVX NSCLC, 69.5%. The growth in the assay on SN12C renal was 58.5%; in the assay with TK-10 renal, 63.2%; in the assay on ACHN renal, 31.1%; with A498 renal, 68.5%; in the assay with CCRF-CEM leukemia it was 60.7%; in the assay with MOLT-4 leukemia it was 67.1%. For the same molecule, the growth in the assay with SR leukemia is 12.3%.

In the case of `COc1ccc(-c2nnc(N3CCN(C(=O)CN4CCN(c5ccccc5)CC4)CC3)nc2-c2ccc(OC)cc2)cc1`, the growth in the assay with HCT-15 colon is 18.5%; with HT29 colon, 3.46% (active); in the assay on SNB-75 CNS it was 49.9%; with SNB-19 CNS, 53.5%; with U251 CNS it was 37%; in the assay on PC-3 prostate it was 7.93% (active). Further, the growth is 8.21% (active) in the assay with SK-MEL-5 melanoma; 52.1% in the assay with UACC-62 melanoma; 41.2% with LOX IMVI melanoma; 56.5% with SK-MEL-28 melanoma; 38.1% with SK-MEL-2 melanoma; 13% in the assay on EKVX NSCLC. For the same molecule, the growth with SN12C renal is 7.79% (active); in the assay with TK-10 renal, 55.3%; in the assay on ACHN renal it was 26.1%; in the assay with A498 renal it was 48%; in the assay with CCRF-CEM leukemia it was 9.28% (active); in the assay on MOLT-4 leukemia, -25.7% (active). Further, the growth with SR leukemia is -32.5% (active).

In the case of `CCCCn1c(=O)c(/C=C/C(=O)/C=C/c2cc3ccccc3n(CCCC)c2=O)cc2ccccc21`, the growth in the assay with HCT-15 colon was 1.62% (active); in the assay on HT29 colon it was -88.9% (active); in the assay with SNB-75 CNS, 48.8%; with SNB-19 CNS, 16.2%; with U251 CNS it was -48.3% (active); with PC-3 prostate, 1.47% (active). Moreover, the growth is -74.5% (active) in the assay on SK-MEL-5 melanoma; -43.8% (active) in the assay with UACC-62 melanoma; -80.3% (active) with LOX IMVI melanoma; -8.48% (active) in the assay on SK-MEL-28 melanoma; 79.5% in the assay on SK-MEL-2 melanoma; 35.8% in the assay on EKVX NSCLC. The growth was -28.1% (active) in the assay with SN12C renal; 23.4% in the assay with TK-10 renal; 5.75% (active) in the assay on ACHN renal; 12.8% in the assay on A498 renal; -0.077% (active) with CCRF-CEM leukemia; 1.3% (active) in the assay with MOLT-4 leukemia. The growth with SR leukemia was 1.82% (active).

Consider `N#CC(C#N)=C1NC(c2ccccc2)=C(c2ccccc2)C(c2ccccc2Cl)=C1C#N`, for which the growth was 102% in the assay with HCT-15 colon; 80.4% in the assay with HT29 colon; 107% in the assay on SNB-75 CNS; 106% in the assay on SNB-19 CNS; 103% with U251 CNS; 87.8% in the assay on PC-3 prostate. Also, the growth is 105% with SK-MEL-5 melanoma; 102% in the assay on UACC-62 melanoma; 91.5% with LOX IMVI melanoma; 114% in the assay with SK-MEL-28 melanoma; 94.8% in the assay with SK-MEL-2 melanoma; 97.6% in the assay with EKVX NSCLC. In addition, the growth in the assay with SN12C renal is 111%; in the assay on ACHN renal, 110%; in the assay with CCRF-CEM leukemia it was 96.2%; with MOLT-4 leukemia it was 81.5%; in the assay with SR leukemia it was 109%.

With `CC(=O)OCC1OC(OC2C(COC(C)=O)OC(OCCC[S-])C(OC(C)=O)C2OC(C)=O)C(OC(C)=O)C(OC(C)=O)C1OC(C)=O.[Au+].c1ccc(CN2[CH-]N(Cc3ccccc3)C(c3ccccc3)=C2c2ccccc2)cc1` (stereo not given), the growth in the assay with HCT-15 colon is 25.6%; in the assay on HT29 colon, 15.7%; in the assay with SNB-75 CNS, 45.5%; in the assay with SNB-19 CNS it was 23.2%; in the assay on U251 CNS, 5.17% (active); in the assay with PC-3 prostate, 17.7%. Further, the growth in the assay with SK-MEL-5 melanoma is -12.6% (active); in the assay with UACC-62 melanoma, 13.4%; in the assay with LOX IMVI melanoma, 11.3%; with SK-MEL-28 melanoma, 28.4%; with SK-MEL-2 melanoma it was 13.4%; with EKVX NSCLC, 28.1%. Further, the growth with SN12C renal is 9.26% (active); in the assay with TK-10 renal, 38.5%; with ACHN renal, 15.1%; in the assay with A498 renal it was -1.67% (active); in the assay with CCRF-CEM leukemia, 11.5%; in the assay on MOLT-4 leukemia it was 15.3%. The growth with SR leukemia is 11%.

For the origin of these results see PubChem BioAssay (NCI).
